# Values without a mark were called inactive. Calls come from the whole dose curve; as a rule, active = well fitted activation curve with a large enough effect; inconclusive = small, poorly fitted or top-dose-only effect; inactive = flat fitted curve, though single readings scatter.
# Assay: Confirmation and Secondary Assay for Modulators of Hemoglobin Beta Chain Splicing at IVS2 705 locus (AID 930);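 note: HeLa cells stably expressing the EGFP-705 splicing reporter; GFP fluorescence per well restored by corrected splicing of the IVS2-705 intron in EGFP; % of control where 0% means no effect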
# Settings: HeLa EGFP-705 splicing reporter, GFP fluorescence, 48 h; series mostly up to 46.1 µM; activation: at the top concentration
# Summary of the method: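 First, HeLa EGFP-705 cells are seeded at 500/well in Optimem with 2% FCS and left overnight. Next, compound or DMSO is added for 2 days. Finally wells are laser-scanned and total peak GFP intensity scored.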
row,Structure (SMILES),activation
1,CC(CCc1ccccc1)NCC(O)c1ccc(O)c(C(N)=O)c1 (stereo unspecified),-0.123%
2,CN1CCC(=C2c3ccccc3Sc3ccccc32)CC1,0.768%
3,COc1ccc(C2C(=O)c3ccccc3C2=O)cc1,-0.113%
4,O=C1OCCN1/N=C/c1ccc([N+](=O)[O-])o1,-1.63%
5,CCn1cc(C(=O)O)c(=O)c2cnc(N3CCCC3)nc21,2.46%
6,CCOc1ccc2nc3cc(N)ccc3c(N)c2c1,1.1%
7,CCCCOc1cc(C(=O)NCCN(CC)CC)c2ccccc2n1,1.13%
8,C/C=C(/C(=C/C)c1ccc(O)cc1)c1ccc(O)cc1,0.671%
9,CCN(CCCCOC(=O)c1ccc(OC)c(OC)c1)C(C)Cc1ccc(OC)cc1 (stereo unspecified),0.439%
10,CCCCOc1ccc(OCCCN2CCOCC2)cc1,-1.82%
11,O=C1c2ccccc2C(=O)C1c1ccccc1,0.48%
12,CC(C)(C)CC(C)(C)c1ccc(O)c(Cc2ccc(Cl)cc2Cl)c1,0.459%
13,CCN1CCN(c2cc3c(cc2F)c(=O)c(C(=O)O)cn3C2CC2)CC1,1.27%
14,Oc1c(I)cc(I)c2cccnc12,-0.251%
15,CN(C(=O)CN(CCO)CC(=O)N(C)C(C)(C)Cc1ccccc1)C(C)(C)Cc1ccccc1,-1.35%
16,COc1ccc(CCN2CCC(Nc3nc4ccccc4n3Cc3ccc(F)cc3)CC2)cc1,-0.253%

row,Structure (SMILES),activation
1,Cc1c(C(N)=O)cc([N+](=O)[O-])cc1[N+](=O)[O-],-1.15%
2,CCN(CC)C(=O)N1CCN(C)CC1,1%
3,CCCCC(CC)CN=C(N)NC(N)=NCCCCCCN=C(N)NC(N)=NCC(CC)CCCC (stereo unspecified),0.861%
4,CC(=O)Nc1c(I)cc(I)c(C(=O)O)c1I,0.646%
5,CN1CCN(C(c2ccccc2)c2ccccc2)CC1,0.213%
6,CCOc1ccc(Cc2nccc3cc(OCC)c(OCC)cc23)cc1OCC,-1.3%
7,CCCCOc1ccc(C(=O)CCN2CCCCC2)cc1,3.27%
8,CCOC(=O)n1ccn(C)c1=S,1.96%
9,CCC(=O)c1c(O)cc(O)cc1O,0.285%
10,CC(C)(Oc1ccc(Cl)cc1)C(=O)O,-0.942%
11,COc1cc(OC)cc(OC)c1,0.43%
12,CO/N=C1\CN(c2nc3c(cc2F)c(=O)c(C(=O)O)cn3C2CC2)CC1CN (stereo unspecified),0.925%
13,COc1c2occc2c(OC)c2c(=O)cc(C)oc12,0.0409%
14,CCN(CCCc1ccccc1)CCCc1ccccc1,1.9%
15,O=C(OCC(O)CO)c1ccccc1Nc1ccnc2cc(Cl)ccc12 (stereo unspecified),1.01%

# From PubChem BioAssay (NCATS)
